This is an account of results in PubChem BioAssay AID1918 (Vanderbilt High Throughput Screening Facility, 2009).

Among all 130,000 compounds or so, about 2,500 (1.9%) were called active. The entries come from a sample that favours actives as a whole. A number with no mark means an inactive call.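 How the source made its calls: active means signal ratio slope over the read window, or its plate-corrected B-score, at least 3 SD from the plate mean, either direction; inactive means the rest.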

The assay deals with ATP-sensitive inward rectifier potassium channel 1 (Homo sapiens) (UniProt P48048). The assay is described as follows: ROMK potassium channel modulators, primary screen, cell-based, thallium flux, MLSMR library (AID 1918).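 Further: B-score of the F/F0 ratio slope over 7 to 12 s after thallium.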 Particulars: Tet-inducible ROMK, thallium flux fluorescence; at 10 µM; actives lie on both sides.
ATP-sensitive inward rectifier potassium channel 1 (Homo sapiens), sequence (P48048 whole entry, looked up): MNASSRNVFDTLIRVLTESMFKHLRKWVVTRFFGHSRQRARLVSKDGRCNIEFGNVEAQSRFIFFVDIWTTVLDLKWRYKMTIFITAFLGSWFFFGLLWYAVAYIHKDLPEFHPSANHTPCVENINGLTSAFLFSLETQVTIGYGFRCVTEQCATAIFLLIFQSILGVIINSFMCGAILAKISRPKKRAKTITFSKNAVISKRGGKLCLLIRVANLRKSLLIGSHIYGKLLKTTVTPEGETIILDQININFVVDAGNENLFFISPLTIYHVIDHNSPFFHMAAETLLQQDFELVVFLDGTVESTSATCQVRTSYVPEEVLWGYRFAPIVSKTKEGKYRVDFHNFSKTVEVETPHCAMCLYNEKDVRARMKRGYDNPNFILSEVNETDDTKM
As for `COc1ccccc1N=Nc1c(O)[nH]c(=S)[nH]c1=O`, the B-score was -2.66 (active).

As for `CCCCCCCCCCCCn1ccc(=N)cc1`, the B-score was -10.9 (active).

On to `CCN1CCN(c2ccc([N+](=O)[O-])cc2C#N)CC1`, for which the B-score was -0.443.

Regarding `O=C(Cn1c(=O)n(CC2CS2)c2ccccc21)N1CCCCC1` (stereo not given), the B-score is 1.36.

With `Cc1cc(C=C2C(=O)NC(=O)NC2=O)c(C)n1-c1ccncc1`, the B-score is -3.19 (active).

As for `Cc1nc2ccccn2c1P(=S)(N1CCCCC1)N1CCCCC1`, the B-score was -3.59 (active).

For `CC(C)Oc1cccc(C(=O)C2CCCN(C3CCOCC3)C2)c1` (stereo not given), the B-score was 0.0502.

As for `Cc1ccc(-c2cc(C(=O)N3CCC4(CC3)OCCO4)no2)cc1`, the B-score is 1.11.

In the case of `CNC(=O)O/N=C(\N)Cc1csc2ccccc12`, the B-score is 0.164.

For the compound `Cc1cc(/C=C2/C(=O)NC(=O)N(Cc3ccco3)C2=O)c(C)n1-c1ccc(C(=O)O)cc1`, the B-score is 0.104.

For `Clc1ccc2nc3c(c(-c4ccccc4)c2c1)CNCC3`, the B-score was -3.67 (active).

Consider `CN(C)/C=C(\C=[N+](C)C)c1[nH]ncc1[N+](=O)[O-]`, for which the B-score was 0.157.

Take `O=c1[nH]c(=O)n(-c2ccccc2)c(O)c1C=NC12CN3CN(CN(C3)C1)C2`: the B-score was 0.583.

Consider `CCCOC(=O)C1C2c3ccccc3C(c3ccccc32)C1C(=O)O` (stereo not given), for which the B-score is 0.827.

With `O=C(COC(=O)Cc1ccccc1)Nc1ccc(F)cc1`, the B-score was -0.767.

Turning to `N=c1ccccn1Cc1ccccc1`, the B-score is 2.77 (active).

Consider `O=c1[nH]c(=O)n(CCc2ccccc2)c(O)c1/C=N/N1CCOCC1`, for which the B-score is 0.152.

Take `CCOCCc1c(O)[nH]c(=S)[nH]c1=O`: the B-score is -0.807.

`COC(=O)N1C(c2ccccc2)C1c1ccccc1` (stereo not given): the B-score was 0.0342.

With `COc1ccc(NC(=O)N2CCC3(CC2)OCCO3)c(OC)c1`, the B-score is -0.624.

Consider `CC(C)CN1CCN(Cc2ccccc2C(F)(F)F)CC1CCO` (stereo not given), for which the B-score is -0.0138.

For the compound `Cc1ccccc1N1C(=O)NC(=O)/C(=C\c2cc(C)n(C)c2C)C1=O`, the B-score was 0.936.

Regarding `O=C1N=c2ccccc2=C/C1=C\c1c(O)[nH]c(=S)[nH]c1=O`, the B-score is 0.454.

Turning to `CC1=C2C(=O)C3C(CC=C4CC(OC5OC(O)C(O)C(O)C5CO)CCC43C)C2CCC12OC1CC(C)CNC1C2C` (stereo not given), the B-score is -0.573.

As for `CC1=C(C(=O)Nc2ccccc2)S(=O)(=O)CCO1`, the B-score is 0.94.

On to `CC(Cc1cccs1)NCc1ccc(Cl)cc1` (stereo not given), for which the B-score is 0.0543.

With `O=C(Nc1cccc2ccccc12)N1CCC2(CC1)OCCO2`, the B-score was -0.682.

In the case of `CSc1nc2ccc(C)cc2c(=O)n1-c1cccnc1`, the B-score was -0.218.

With `CC(C)c1ccc(-n2c(O)c(/C=N/N3CCOCC3)c(=O)[nH]c2=S)cc1`, the B-score is 0.913.

Regarding `OC1/C(=C/c2ccc(C(F)(F)F)cc2)N2CCC1CC2` (stereo not given), the B-score is -1.88.
